This note sets out measurements from PubChem BioAssay.

Test [1] in a line: sensitizers of A549 cells to miR-34 induction, primary screen, imaging, A549 dox-inducible miR-34, nuclei and caspase counts (AID 1347080). The following applies: A549 miR-34 inducible, Hoechst nuclei count, 48 h.
Test [2] is described as follows: survival rescue of mitochondrial mutant cells in low glucose, primary screen, MELAS cybrids, Rieske KO mouse fibroblasts, CellTiter-Glo (AID 1508586;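 active = mean z-score across replicates of 1.96 or higher in either the MELAS or the Rieske mutant cell line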;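 note: z relative to plate mean and SD of compound and empty wells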).
Where [3] appears, read: stronger effect = lower value, cell number ratio, induced over uninduced.
Where [4] appears, read: measured here: relative caspase fold change +Dox/-Dox.
Where [5] appears, read: measured here: total cells with miR-34 induction, stronger effect = lower value.
The mark [6] stands for this setting: measured here: total cells without miR-34 induction.
The mark [7] stands for this setting: MELAS cybrid survival, CellTiter-Glo 48 h, stronger effect = higher value.
Setting [8] is: Rieske KO mouse fibroblast survival, CellTiter-Glo 72 h.

The source made the active and inactive calls.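 Rule for the calls, unless noted: active = compounds whose cell count with miR-34 switched on is under 0.7 times the count with it off; inactive = the rest.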 *1 amine or outer side, *2 acyl side, *3 side chain or, on linkers, in order; H or OH if unused. Where a SMILES comes first, the peptide text is derived from it. Bridges are numbered along the chain shown (N, C = ends). Roman numbers before positions name the chains, in order. [ ]: non-standard residue; d: D form. Hexamethylenediamine = C(CCCN[*:2])CCN[*:1]; Dip = N[CH](C(=O)O)C(c1ccccc1)c1ccccc1; Chg = N[CH](C(=O)O)C1CCCCC1; NMeA = CN[CH](C)C(=O)O
Note: test concentration not given here.

As to `c1ccc(NCc2ccc(CNc3ccccn3)cc2)nc1`, the fold change was 0.944 (inactive) in test [1] (setting [3]) and 0.525 in test [1] (setting [4]). The values for the cell count in test [1] (setting [5]) and in test [1] (setting [6]) were 7360 and 7790, respectively. In addition, the results for the z-score in test [2] (setting [7]) and in test [2] (setting [8]) were -0.161 (inactive) and -0.0229, respectively.

Consider `C#CCNC1CCc2ccccc21` (centres undefined), for which the results for the fold change in test [1] (setting [3]) and in test [1] (setting [4]) were 1.01 (inactive) and 0.344, respectively. Moreover, the cell count in test [1] (setting [5]) amounted to 8040; in test [1] (setting [6]) it was 7960. The results for the z-score in test [2] (setting [7]) and in test [2] (setting [8]) were -0.195 (inactive) and -0.00726, respectively.

For `COc1cc(C2c3cc4c(cc3C(OC3OC5COC(c6cccs6)OC5C(O)C3O)C3COC(=O)[C@H]23)OCO4)cc(OC)c1O` (some centres undefined), the results for the fold change in test [1] (setting [3]) and in test [1] (setting [4]) were 1.06 (inactive) and 0.936, respectively. The cell count in test [1] (setting [5]) amounted to 1550; in test [1] (setting [6]), 1460. Besides, the z-score in test [2] (setting [7]) was 0.486 (inactive); in test [2] (setting [8]), 0.638.

With `COc1cc2c(cc1O)CC[C@@H]1[C@H]2CC[C@]2(C)C(O)CC[C@@H]12` (some centres undefined), the fold change is 1.05 (inactive) in test [1] (setting [3]) and 0.703 in test [1] (setting [4]). For the same molecule, the results for the cell count in test [1] (setting [5]) and in test [1] (setting [6]) were 1820 and 1740, respectively. For the same molecule, the z-score in test [2] (setting [7]) was 1.32 (inactive); in test [2] (setting [8]) it was 0.434.

With `O=C1CC(=O)c2c(Cl)c(Cl)c(Cl)c(Cl)c21`, the fold change in test [1] (setting [3]) was 1.01 (inactive); in test [1] (setting [4]), 0.472. For the same molecule, the cell count in test [1] (setting [5]) came out at 8430; in test [1] (setting [6]), 8350. Further, the z-score in test [2] (setting [7]) was -0.354 (inactive); in test [2] (setting [8]), -0.295.

`C=C[C@@]1(C)CC(OC(=O)CSC2C[C@H]3CC[C@@H](C2)N3C)[C@]2(C)C(C)CC[C@]3(CCC(=O)[C@H]32)C(C)C1O` (some centres undefined): the fold change in test [1] (setting [3]) is 0.984 (inactive); in test [1] (setting [4]), 1.2. Further, the cell count is 7780 in test [1] (setting [5]) and 7910 in test [1] (setting [6]). For the same molecule, the z-score in test [2] (setting [7]) was 2.23 (active); in test [2] (setting [8]) it was 5.36.

Consider `COc1ccc2cc1Oc1ccc(cc1)CC1c3cc(c(OC)cc3CCN1C)Oc1c(OC)c(OC)cc3c1C(C2)N(C)CC3` (centres undefined), for which the fold change in test [1] (setting [3]) was 0.908 (inactive); in test [1] (setting [4]), 0.992. For the same molecule, the cell count in test [1] (setting [5]) amounted to 6590; in test [1] (setting [6]) it was 7260. Moreover, the z-score in test [2] (setting [7]) is -0.603 (inactive); in test [2] (setting [8]), -0.273.

With `Nc1nc(Cl)nc2c1ncn2C1OC(CO)C(O)C1F` (centres undefined), the fold change in test [1] (setting [3]) was 1.03 (inactive); in test [1] (setting [4]), 0.719. Moreover, the cell count amounted to 1700 in test [1] (setting [5]) and 1650 in test [1] (setting [6]). In addition, the z-score is 0.651 (inactive) in test [2] (setting [7]) and -0.114 in test [2] (setting [8]).

As to `NCCCCCNCC12CC3CC(CC(C3)C1)C2`, the results for the fold change in test [1] (setting [3]) and in test [1] (setting [4]) were 0.991 (inactive) and 0.726, respectively. Besides, the cell count in test [1] (setting [5]) worked out at 8590; in test [1] (setting [6]), 8670. For the same molecule, the z-score in test [2] (setting [7]) was -0.291 (inactive); in test [2] (setting [8]) it was -0.0827.

With `OC(CNCC(O)[C@H]1CCc2cc(F)ccc2O1)[C@@H]1CCc2cc(F)ccc2O1` (some centres undefined), the figures for the fold change in test [1] (setting [3]) and in test [1] (setting [4]) were 0.966 (inactive) and 0.954, respectively. Further, the figures for the cell count in test [1] (setting [5]) and in test [1] (setting [6]) were 6580 and 6810, respectively. Further, the z-score in test [2] (setting [7]) was 1.33 (inactive); in test [2] (setting [8]) it was 0.256.

On to `CC(=O)O[C@@]1(C(C)=O)CC[C@H]2[C@@H]3C=C(Cl)C4=CC(=O)C5CC5[C@]4(C)[C@@H]3CC[C@@]21C` (some centres undefined), for which the fold change was 0.94 (inactive) in test [1] (setting [3]) and 0.713 in test [1] (setting [4]). For the same molecule, the cell count in test [1] (setting [5]) is 7720; in test [1] (setting [6]), 8210. Also, the z-score in test [2] (setting [7]) was -0.351 (inactive); in test [2] (setting [8]) it was 0.528.

In the case of `O=C(Oc1cc(S(=O)(=O)c2ccccc2)ccc1[N+](=O)[O-])c1ccc(Cl)cc1`, the results for the fold change in test [1] (setting [3]) and in test [1] (setting [4]) were 0.897 (inactive) and 0.914, respectively. Besides, the cell count in test [1] (setting [5]) amounted to 8540; in test [1] (setting [6]), 9520. Further, the z-score in test [2] (setting [7]) is -0.507 (inactive); in test [2] (setting [8]), -2.16.

Take `O=C(Nc1ncc(SCCN2CCCC2)s1)[C@]1(c2ccc(S(=O)(=O)C3CC3)cc2)CC1C1CCCCC1` (some centres undefined): the fold change in test [1] (setting [3]) was 0.954 (inactive); in test [1] (setting [4]), 1.22. Further, the cell count in test [1] (setting [5]) came out at 5020; in test [1] (setting [6]), 5260. The z-score in test [2] (setting [7]) is -0.306 (inactive); in test [2] (setting [8]), -0.0398.

In the case of `CCOC(=O)C(CCc1ccccc1)NC(C)C(=O)N1Cc2cc(OC)c(OC)cc2CC1C(=O)O` (centres undefined), the figures for the fold change in test [1] (setting [3]) and in test [1] (setting [4]) were 0.97 (inactive) and 0.414, respectively. Further, the cell count in test [1] (setting [5]) was 7830; in test [1] (setting [6]) it was 8070. Besides, the z-score is -0.293 (inactive) in test [2] (setting [7]) and -0.111 in test [2] (setting [8]).

For `O=C(O)c1ccc(N2C(=O)C(=Cc3ccc(-c4ccc([N+](=O)[O-])cc4)o3)C=C2c2ccccc2)cc1`, the fold change was 0.852 (inactive) in test [1] (setting [3]) and 1.02 in test [1] (setting [4]). Moreover, the results for the cell count in test [1] (setting [5]) and in test [1] (setting [6]) were 7620 and 8950, respectively. Also, the z-score in test [2] (setting [7]) was -0.417 (inactive); in test [2] (setting [8]), 0.868.

Regarding `O=C(O)C1=CC(O)C(O)C(O)C1` (centres undefined), the fold change in test [1] (setting [3]) is 0.975 (inactive); in test [1] (setting [4]), 0.723. The cell count was 9710 in test [1] (setting [5]) and 9960 in test [1] (setting [6]). Further, the results for the z-score in test [2] (setting [7]) and in test [2] (setting [8]) were -0.355 (inactive) and 0.667, respectively.

Take `CC(C)N(CC1OC(n2cnc3c(N)ncnc32)C(O)C1O)C1CC(CCc2nc3ccc(C(C)(C)C)cc3[nH]2)C1` (centres undefined): the fold change in test [1] (setting [3]) was 0.923 (inactive); in test [1] (setting [4]), 0.796. The figures for the cell count in test [1] (setting [5]) and in test [1] (setting [6]) were 8950 and 9700, respectively. Moreover, the z-score was -0.166 (inactive) in test [2] (setting [7]) and -0.146 in test [2] (setting [8]).

For the molecule `O=C(Nc1ccc(S(=O)(=O)Nc2ccccc2Cl)c(Cl)c1)c1ccccn1`, the fold change was 0.91 (inactive) in test [1] (setting [3]) and 0.513 in test [1] (setting [4]). For the same molecule, the cell count in test [1] (setting [5]) came to 8160; in test [1] (setting [6]) it was 8970. The figures for the z-score in test [2] (setting [7]) and in test [2] (setting [8]) were -0.368 (inactive) and -0.0416, respectively.

As to `Cn1cc(-c2[nH]c3cc(NC(=O)C(N)C4CCCCC4)cc4c3c2C=NNC4=O)cn1` (centres undefined), the results for the fold change in test [1] (setting [3]) and in test [1] (setting [4]) were 0.983 (inactive) and 1.09, respectively. Also, the results for the cell count in test [1] (setting [5]) and in test [1] (setting [6]) were 2060 and 2100, respectively. For the same molecule, the figures for the z-score in test [2] (setting [7]) and in test [2] (setting [8]) were 0.356 (inactive) and -0.0626, respectively.

On to `CC(=NNC(=S)N1CCC1)c1ccccn1`, for which the fold change in test [1] (setting [3]) is 0.887 (inactive); in test [1] (setting [4]) it was 0.742. Moreover, the figures for the cell count in test [1] (setting [5]) and in test [1] (setting [6]) were 1950 and 2200, respectively. Besides, the z-score is 7.64 (active) in test [2] (setting [7]) and -5.36 in test [2] (setting [8]).

`CC(=Cc1ccc(C(=O)O)cc1)c1ccc2c(c1)C(C)(C)CCC2(C)C`: the fold change in test [1] (setting [3]) was 0.986 (inactive); in test [1] (setting [4]), 0.781. Besides, the cell count in test [1] (setting [5]) amounted to 8250; in test [1] (setting [6]), 8370. Also, the z-score in test [2] (setting [7]) was -0.023 (inactive); in test [2] (setting [8]) it was -0.2.

On to `CNC(C)C(=O)NC(C(=O)N1CCCC1C(=O)NC(C(=O)NCCCCCCNC(=O)C(NC(=O)C1CCCN1C(=O)C(NC(=O)C(C)NC)C1CCCCC1)C(c1ccccc1)c1ccccc1)C(c1ccccc1)c1ccccc1)C1CCCCC1` (centres undefined) (I: H-[NMeA][Chg]P[Dip] / II: H-[NMeA][Chg]P[Dip]; linker I:C-II:C via Hexamethylenediamine; configuration not given here), for which the fold change is 0.971 (inactive) in test [1] (setting [3]) and 0.501 in test [1] (setting [4]). In addition, the cell count in test [1] (setting [5]) is 8750; in test [1] (setting [6]), 9000. Further, the z-score is -0.461 (inactive) in test [2] (setting [7]) and -0.132 in test [2] (setting [8]).

With `CC(C)CCNC(=O)C(CC(C)C)NC(=O)C1OC1C(=O)O` (centres undefined), the fold change in test [1] (setting [3]) is 0.919 (inactive); in test [1] (setting [4]), 0.36. Also, the cell count in test [1] (setting [5]) came out at 8670; in test [1] (setting [6]), 9430. For the same molecule, the z-score in test [2] (setting [7]) is -0.356 (inactive); in test [2] (setting [8]), 0.0853.

`CCCC1CC(C(=O)NC(C(C)O)[C@@H]2OC(SC)C(O)C(O)C2O)N(C)C1` (some centres undefined): the fold change was 0.883 (inactive) in test [1] (setting [3]) and 0.66 in test [1] (setting [4]). Besides, the cell count in test [1] (setting [5]) was found to be 9270; in test [1] (setting [6]), 10500. The z-score was -0.388 (inactive) in test [2] (setting [7]) and -0.162 in test [2] (setting [8]).
